High-throughput results from PubChem.
An excerpt weighted towards active compounds, which were near 6.3% of everything screened.
VP16 counter: inhibits Gal4-VP16 luciferase reporter, ROR gamma counter-screen; Drosophila S2 Gal4-VP16 UAS-luciferase, luminescence, 20 h; Potency, µM (series often up to 53.6 µM), most hits filed as inhibitors; hit rate 3.5% among 310,000; AID 2546;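 also: Gal4-VP16 expression switched on by copper sulfate through the metallothionein promoter; nearly all actives have a fitted effect of over 50% in size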
ATXN viability: cell viability loss in ATXN counter-screen; hit rate 0.49% among 400,000; S2 cells (HEK-293 line with an ATXN2-luciferase reporter) viability, CellTiter-Fluor protease fluorescence, 24 h; Potency, µM (titrated, usually from 56.7 µM), actives largely listed as cytotoxic; AID 651635; also: nearly all actives have a fitted effect of over 40% in size
HepG2 viability: kills HepG2 cells in TGF-b inhibitor counter-screen. HepG2 CAGA-GFP viability, ATP luminescence, 18 h. Potency, µM (highest dose often 46.1 µM), hits mostly cytotoxic. hit rate 0.76% among 410,000. AID 588856
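CellTiter-Glo luminescence gave cytotoxicity after 18 hours at 37 degrees C. The cells were HepG2 CAGA-GFP in 1% FBS DMEM, stimulated with 500 pg/mL TGF-beta after compound addition. %Activity was normalised to no-cell wells (complete cell-killing) and DMSO (no toxicity), and curves were fitted and classified.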
RORg inh: ROR gamma (mouse) transcription inhibition | Potency, µM (highest dose often 53.6 µM), actives largely listed as inhibitors | AID 2551 | Drosophila S2 Gal4-RORgamma UAS-luciferase reporter, 20 h | P51450 | hit rate 5.4% among 310,000; also: nearly all actives have a fitted effect of over 60% in size
Target sequence (P51450 whole entry, looked up, the tested form may be a part): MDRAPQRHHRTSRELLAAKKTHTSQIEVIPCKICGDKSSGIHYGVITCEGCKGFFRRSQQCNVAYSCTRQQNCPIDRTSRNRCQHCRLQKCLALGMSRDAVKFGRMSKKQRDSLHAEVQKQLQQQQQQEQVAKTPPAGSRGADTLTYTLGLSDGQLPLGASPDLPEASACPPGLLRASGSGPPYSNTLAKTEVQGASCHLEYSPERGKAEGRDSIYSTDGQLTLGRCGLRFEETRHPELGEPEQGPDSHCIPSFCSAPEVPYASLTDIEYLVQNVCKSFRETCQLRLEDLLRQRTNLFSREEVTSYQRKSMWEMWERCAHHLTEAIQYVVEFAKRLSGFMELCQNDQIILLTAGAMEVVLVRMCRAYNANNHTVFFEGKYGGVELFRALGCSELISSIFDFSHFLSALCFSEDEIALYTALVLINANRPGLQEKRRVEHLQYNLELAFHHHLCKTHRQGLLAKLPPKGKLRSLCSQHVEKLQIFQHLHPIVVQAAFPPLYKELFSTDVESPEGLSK
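Stably transfected Drosophila Schneider cells are the test system, with ROR gamma fused to Gal4 and luciferase under UAS control; luminescence is read after 20 hr of 700 uM copper sulfate induction at ambient temperature.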
TGFb SMAD3 inh: TGF-b pathway inhibition; HepG2 CAGA-GFP TGF-b/SMAD3 reporter, GFP fluorescence, 18 h; TGF-beta stimulated, 500 pg/mL final; Potency, µM (doses to about 46.1 µM), most hits filed as inhibitors; hit rate 1.2% among 410,000; AID 588855; also: nearly all actives have a fitted effect of over 65% in size
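Inhibition was scored as loss of TGF-beta-induced (500 pg/mL final, 18 hours, 37 degrees C) GFP in HEPG2 cells carrying a CAGA-GFP reporter, in DMEM with 1% FBS. Well GFP was summed per cell; Activity was normalised to unstimulated and stimulated DMSO wells, then concentration-response fitting.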
ATXN2 expr inh: reduces ATXN2 reporter expression in HEK-293 cells. hit rate 0.72% among 360,000. HEK-293 ATXN2-luciferase reporter, luminescence, 24 h. Potency, µM (doses to about 57 µM), actives largely listed as inhibitors; also: nearly all actives have a fitted effect of over 55% in size
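qHTS (up to 57 uM final) was run with 24 h compound exposure of reporter cells at 37 °C. Each well was multiplexed: SteadyGlo luminescence measured ATXN2-luciferase expression after a fluorogenic Gly-Phe-AFC viability readout (25 uM final).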
A number is an active result; - = inactive; ? = inconclusive; . = not tested or not shown; [ ] = dose if it differs, or a comment. Calls follow the shape of the dose curve; as a rule, active = well fitted curve in the direction sought with a large enough effect; inconclusive = small, poorly fitted or top-dose-only effect, or another doubt; inactive = no such curve, though single readings can be large; an effect the other way counts as inactive or inconclusive.

SMILES	VP16 counter	ATXN viability	HepG2 viability	RORg inh	TGFb SMAD3 inh	ATXN2 expr inh
CCOc1cc2[nH]c(=S)n(CCCN(CC)CC)c(=O)c2cc1OCC	-	-	-	-	-	-
CC(C)c1ccc(S(=O)(=O)/N=C2/C=C(Sc3ncn[nH]3)C(=O)c3ccccc32)cc1	-	?	10µM	?	7.94µM	14.1µM
C=CCN1CN(CCc2ccccc2)CNC1=S	15.8µM	-	-	1.58µM	-	-
O=C(c1cccnc1)N1N=C(C2CC2)CC1(O)C(F)(F)F (stereo not drawn)	-[10 µM]	-	-	?	-	-
Cc1cc(C(=O)NCC(c2ccco2)N2CCCC2)c2ccccc2n1 (stereo not drawn)	.	-	-	.	-	-
CS(=O)(=O)c1ncc(Cl)c(C(=O)N2CCN(c3cccc(Cl)c3)CC2)n1	.	.	3.5µM	.	2.8µM	.
COc1ccc(CNC(=O)C(c2ccncc2)N(C(=O)Cc2cccs2)c2ccccc2)cc1 (stereo not drawn)	-	-	-	-	-	-
Cc1noc(NC(=O)c2ccc(Cl)c(Cl)c2)c1Cl	18µM	-	-	?	?	.
CC1CCN(c2ccccc2NC(=S)NC(=O)c2ccc(-c3cccc([N+](=O)[O-])c3)o2)CC1	-	.	-	1µM	-	.
Cc1ccc(-n2c(=S)[nH]c3c(oc4ccccc43)c2=O)cc1C	1.78µM	-	-	1.41µM	-	-
COc1cccc(CNC(=O)c2c(OC)cc(=O)n3c2CCN(C(=O)c2ccc(C)s2)CC3)c1	.	-	.	.	.	.
CN(C)c1ccc(-c2nn3c(-c4cc(-c5ccccc5)n[nH]4)nnc3s2)cc1	.	.	-	.	?	.
O=C(COc1ccccc1)Nc1nnc(-c2ccccc2Cl)o1	.	-	-	.	-	-
CC1(C)C/C(=N\NC(=S)Nc2ccccc2F)c2cc(O)ccc2O1	?	.	-	3.16µM	?	-
COc1ccc2sc(N(CCCN(C)C)C(=O)c3ccc(S(=O)(=O)N4CCCc5ccccc54)cc3)nc2c1	.	.	11µM	.	22µM	?
CS(=O)(=O)c1ccc(C(=O)OCC(=O)Nc2cccnc2Cl)cc1[N+](=O)[O-]	.	-	-	.	?	-
CCc1cc(C(=O)NNC(=S)NC2CCCCC2)cs1	10µM	?	-	2.24µM	-	-
Cc1ccccc1C(=O)O/N=C(\N)Cc1cccs1	?	?	-	7.94µM	-	-
O=S1(=O)CC(N2CC=CC2)CN1Cc1cn(Cc2ccccc2)nn1 (stereo not drawn)	.	-	.	.	.	-
O=C(NCc1ccccc1)c1nc(-c2ccc(Cl)cc2)n2c1CCCCC2	.	?	-	.	11µM	-
Cc1csc(NC(=O)C2CCCN(S(=O)(=O)c3ccc(Br)s3)C2)n1 (stereo not drawn)	?	-	-	-	18µM	-
O=C(c1ccccc1)c1nn(-c2ccccc2)c(=O)cc1C(F)(F)F	-	-	-	-	-	?
Oc1ccc(N=Nc2ccc3c(c2)OCCO3)c2ncccc12	0.4µM	.	-	0.32µM	?	.
COc1cccc(CNC(=O)c2c(OC)cc(=O)n3c2CCN(C(=O)C2CC24CCCC4)CC3)c1 (stereo not drawn)	.	-	.	.	.	.
CSC[C@H]1CN(Cc2ccccc2)C(=O)[C@@H]1CC(=O)Nc1ccc(Br)cc1	.	-	-	.	-	-
SMILES	VP16 counter	ATXN viability	HepG2 viability	RORg inh	TGFb SMAD3 inh	ATXN2 expr inh
O=C(Nc1cccc([N+](=O)[O-])c1)c1ccc(CN2CCOCC2)cc1	?	-	-	?	-	-
NNC(=O)C1COc2cc3ccccc3cc2O1 (stereo not drawn)	-	?	-	-	-	-
CC(C)CC(=O)N/C(N)=N/c1nc2ccccc2o1	-	-	-	10µM	-	-
CC(C)(C)CC(=O)N[C@@H](Cc1ccccc1)c1nc2ccccc2[nH]1	-	-	-	-	-	-
CCOC(=O)COc1ccccc1C1C(C(=O)OC)=C(C)NC2=C1C(=O)c1ccccc12 (stereo not drawn)	.	?	-	.	15.8µM	-
CCN1CN(CCc2ccccc2)CNC1=S	?	-	-	12.6µM	-	-
CCOc1ccc(NC(=O)c2ccncc2)cc1	-	-	-	-	-	-
CC(C)CCNC(=O)CCCOc1cc(=O)n(C)c2ccccc12	-	-	-	13µM	-	-
CN(C)S(=O)(=O)c1cccc(N=C2NN=C(c3ccccc3)CS2)c1	16µM	?	-	?	-	-
COc1cc(O)ccc1CN1CCc2nnc(C(C)NC(=O)c3cc(F)ccc3F)n2CC1 (stereo not drawn)	.	-	.	.	.	.
C[C@H]1O[C@H](O[C@H]2[C@H](O)[C@@H](O)[C@@H](O[C@H]3[C@H](O)[C@@H](O)[C@H](O)O[C@@H]3CO)O[C@@H]2CO)[C@H](O)[C@@H](O)[C@@H]1N[C@H]1C=C(CO)[C@@H](O)[C@H](O)[C@H]1O	.	-	.	.	.	-
C=CCn1c(SCC(=O)Nc2cc3oc4ccccc4c3cc2OC)nnc1-c1cnccn1	-	-	-	-	-	-
O=C(c1cccc(Cl)c1)c1nn(-c2ccccc2)c(=O)cc1C(F)(F)F	-	?	-	?	-	25.1µM
O=C(/C=C/c1ccco1)NC(=S)Nc1ccccc1O	?	-	-	11µM	-	-
COc1ccc2c(c1)c1c(c(=O)n(-c3ccc(C)cc3)c(=O)n1CC(=O)c1ccc(Cl)cc1)n2C	.	-	-	.	-	-
Cc1ccc(-c2nc(C(=O)NCc3ccc(Cl)cc3)c3n2CCCCC3)cc1	.	?	-	.	?	?
c1ccc2c(c1)SCc1c-2[nH]c2ccccc12	10µM	.	.	4.5µM	.	.
Cn1nnc2c(NCc3c(F)cccc3F)ncnc21	.	.	-	.	-	.
CC(C)(C)CC(=O)NC(=S)NCc1ccco1	?	-	-	4.5µM	-	-
O=C(CNC(=O)c1ccccc1Br)N/N=C\c1cc([N+](=O)[O-])cc(Br)c1O	7.9µM	-	-	11µM	-	-
CC1CCc2c(cc(-c3ccccc3)n2-c2ccc(C(=O)NC(C)C)cc2)C1 (stereo not drawn)	.	.	-	.	7.9µM	.
CCN(CC)S(=O)(=O)c1ccc2c(c1)N(CC(=O)N1CCN(c3ccccc3F)CC1)C(=O)CO2	.	-	-	.	-	-
O=C(CSc1ccc(-c2cccc([N+](=O)[O-])c2)nn1)NC1CCCC1	-	-	-	1.78µM	-	-
Cc1coc2ccccc2c1=O	.	-	.	.	.	-
COc1cc2c(cc1OC)C(c1oc(-c3ccc(-c4cc(Cl)ccc4Cl)o3)cc1C)=NCC2	.	.	-	.	-	.
NCCCCCCNc1nc2c(N)ncnc2n1[C@@H]1O[C@@H]2COP(=O)(O)O[C@H]2[C@H]1O	-	.	.	-	.	.
N#C/C(=N\Nc1ccc(S(=O)(=O)N2CCCCC2)cc1)C(N)=S	-	?	-	?	?	-
